# For some of these results: Entries with a potency or affinity are not part of this list.
# Columns and labels:
# [1] = target: T1, Methionyl-tRNA synthetase, putative (Leishmania donovani (strain BPK282A1)) (UniProt E9BF75); experiment: Leishmania donovani Methionine tRNA synthetase (LdMetRS):v7. Dose response assay; format: functional; parameters: conc 80 nM, time 150 minutes
# T1 sequence (whole entry): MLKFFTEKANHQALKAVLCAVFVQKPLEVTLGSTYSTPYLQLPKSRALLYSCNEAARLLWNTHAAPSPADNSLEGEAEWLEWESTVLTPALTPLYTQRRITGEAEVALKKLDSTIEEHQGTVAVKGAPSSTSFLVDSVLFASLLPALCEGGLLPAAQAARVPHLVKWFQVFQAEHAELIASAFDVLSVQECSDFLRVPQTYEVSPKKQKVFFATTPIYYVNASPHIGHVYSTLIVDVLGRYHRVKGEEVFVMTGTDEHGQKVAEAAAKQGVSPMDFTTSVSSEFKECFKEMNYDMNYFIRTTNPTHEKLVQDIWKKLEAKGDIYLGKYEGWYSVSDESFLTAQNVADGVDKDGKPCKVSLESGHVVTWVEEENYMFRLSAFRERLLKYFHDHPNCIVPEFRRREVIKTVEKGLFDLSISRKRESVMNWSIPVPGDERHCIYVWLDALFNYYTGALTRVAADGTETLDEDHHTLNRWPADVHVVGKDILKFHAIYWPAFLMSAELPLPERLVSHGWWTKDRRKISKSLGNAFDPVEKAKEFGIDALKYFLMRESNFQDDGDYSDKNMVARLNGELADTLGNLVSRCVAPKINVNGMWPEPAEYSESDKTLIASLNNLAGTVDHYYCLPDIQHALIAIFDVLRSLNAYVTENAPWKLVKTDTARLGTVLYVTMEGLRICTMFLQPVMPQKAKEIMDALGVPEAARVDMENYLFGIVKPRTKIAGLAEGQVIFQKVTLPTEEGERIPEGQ
# [2] = target: AMP-activated protein kinase, AMPK (Homo sapiens) (UniProt P54646+O43741+P54619+Q9UGJ0+Q9Y478+Q13131+Q9UGI9); experiment: AMP-dependent Kinase enzyme assay. An in vitro enzyme assay that detects ADP turnover that is directly proportional to AMPK activity. This uses naive AMPK that is activated during the assay with MK-8722; format: functional; parameters: scale not given: direction of the effect not stated beside the values; conditions: 30 µM
# [3] = target: Protein translocase subunit SecA (Escherichia coli (strain K12)) (UniProt P10408); experiment: Assay to Identify E. coli SecA ATPase Inhibitors; format: functional; parameters: scale not given: direction of the effect not stated beside the values; conditions: 30 µM
# Chain of Protein translocase subunit SecA (Escherichia coli (strain K12)) (P10408 whole entry): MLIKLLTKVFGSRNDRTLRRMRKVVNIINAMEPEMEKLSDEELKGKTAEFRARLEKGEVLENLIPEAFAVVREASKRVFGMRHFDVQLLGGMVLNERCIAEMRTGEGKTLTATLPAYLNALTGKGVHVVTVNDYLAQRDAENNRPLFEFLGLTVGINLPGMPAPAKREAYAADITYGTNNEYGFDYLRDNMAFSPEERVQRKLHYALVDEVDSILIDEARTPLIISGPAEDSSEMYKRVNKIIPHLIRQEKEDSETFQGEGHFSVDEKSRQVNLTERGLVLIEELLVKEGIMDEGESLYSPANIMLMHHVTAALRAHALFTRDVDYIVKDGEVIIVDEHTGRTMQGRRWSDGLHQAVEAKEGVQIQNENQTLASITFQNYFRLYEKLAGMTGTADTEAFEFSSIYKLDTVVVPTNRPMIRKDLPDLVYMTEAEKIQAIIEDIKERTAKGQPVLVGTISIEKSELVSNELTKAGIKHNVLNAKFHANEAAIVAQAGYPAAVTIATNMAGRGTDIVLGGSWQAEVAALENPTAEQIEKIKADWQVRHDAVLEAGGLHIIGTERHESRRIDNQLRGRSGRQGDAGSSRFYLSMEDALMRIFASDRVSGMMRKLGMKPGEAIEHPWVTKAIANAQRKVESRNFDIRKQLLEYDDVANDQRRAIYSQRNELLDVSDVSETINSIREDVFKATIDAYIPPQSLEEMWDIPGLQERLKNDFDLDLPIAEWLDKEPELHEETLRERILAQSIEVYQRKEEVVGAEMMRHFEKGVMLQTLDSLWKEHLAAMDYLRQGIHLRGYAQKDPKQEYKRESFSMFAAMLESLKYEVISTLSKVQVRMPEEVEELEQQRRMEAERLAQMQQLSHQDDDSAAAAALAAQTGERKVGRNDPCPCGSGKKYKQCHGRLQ
# [4] = target: T2, Ubiquitin-activating enzyme e1, putative (Leishmania donovani (strain BPK282A1)) (UniProt E9BSI1); experiment: Leishmania donovani Ubiquitin Activating Enzyme (LdE1); format: functional; parameters: scale not given: direction of the effect not stated beside the values; conditions: 30 µM
# T2 sequence (whole entry): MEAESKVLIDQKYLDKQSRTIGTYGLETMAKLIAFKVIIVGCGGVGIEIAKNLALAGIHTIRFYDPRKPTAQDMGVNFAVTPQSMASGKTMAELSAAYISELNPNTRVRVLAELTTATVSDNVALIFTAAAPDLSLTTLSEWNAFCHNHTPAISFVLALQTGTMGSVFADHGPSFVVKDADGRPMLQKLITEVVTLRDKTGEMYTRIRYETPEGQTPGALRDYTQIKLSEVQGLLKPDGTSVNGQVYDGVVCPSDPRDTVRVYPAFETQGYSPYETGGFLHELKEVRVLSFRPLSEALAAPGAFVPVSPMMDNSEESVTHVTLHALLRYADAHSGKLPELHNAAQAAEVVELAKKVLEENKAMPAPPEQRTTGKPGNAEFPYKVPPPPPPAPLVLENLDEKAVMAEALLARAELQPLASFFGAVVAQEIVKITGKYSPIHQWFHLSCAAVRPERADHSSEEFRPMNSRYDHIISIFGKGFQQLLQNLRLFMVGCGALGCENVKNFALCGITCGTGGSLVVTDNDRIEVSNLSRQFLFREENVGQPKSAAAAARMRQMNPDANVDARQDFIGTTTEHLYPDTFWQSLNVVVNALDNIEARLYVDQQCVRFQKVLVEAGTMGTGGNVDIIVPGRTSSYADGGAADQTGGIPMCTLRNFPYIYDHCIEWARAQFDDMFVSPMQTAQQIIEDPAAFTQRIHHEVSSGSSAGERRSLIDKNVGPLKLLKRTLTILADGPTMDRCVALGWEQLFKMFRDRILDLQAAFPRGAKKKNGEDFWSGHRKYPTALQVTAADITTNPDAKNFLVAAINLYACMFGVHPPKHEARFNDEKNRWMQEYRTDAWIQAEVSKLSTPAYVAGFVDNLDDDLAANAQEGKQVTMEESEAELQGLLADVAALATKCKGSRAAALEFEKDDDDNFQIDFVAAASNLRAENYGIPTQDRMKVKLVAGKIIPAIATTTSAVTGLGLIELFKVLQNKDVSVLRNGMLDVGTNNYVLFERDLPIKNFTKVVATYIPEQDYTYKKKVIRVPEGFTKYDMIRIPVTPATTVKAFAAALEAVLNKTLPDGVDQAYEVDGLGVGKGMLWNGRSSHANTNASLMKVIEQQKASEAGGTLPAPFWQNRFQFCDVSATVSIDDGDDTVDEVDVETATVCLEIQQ
# [5] = target: Sialic acid-binding Ig-like lectin 9 (Homo sapiens) (UniProt Q9Y336); experiment: Hs-Siglec9 ALPHAscreen SOP 20170721; parameters: scale not given: direction of the effect not stated beside the values; conditions: 10 µM
# Chain of Sialic acid-binding Ig-like lectin 9 (Homo sapiens) (Q9Y336 whole entry): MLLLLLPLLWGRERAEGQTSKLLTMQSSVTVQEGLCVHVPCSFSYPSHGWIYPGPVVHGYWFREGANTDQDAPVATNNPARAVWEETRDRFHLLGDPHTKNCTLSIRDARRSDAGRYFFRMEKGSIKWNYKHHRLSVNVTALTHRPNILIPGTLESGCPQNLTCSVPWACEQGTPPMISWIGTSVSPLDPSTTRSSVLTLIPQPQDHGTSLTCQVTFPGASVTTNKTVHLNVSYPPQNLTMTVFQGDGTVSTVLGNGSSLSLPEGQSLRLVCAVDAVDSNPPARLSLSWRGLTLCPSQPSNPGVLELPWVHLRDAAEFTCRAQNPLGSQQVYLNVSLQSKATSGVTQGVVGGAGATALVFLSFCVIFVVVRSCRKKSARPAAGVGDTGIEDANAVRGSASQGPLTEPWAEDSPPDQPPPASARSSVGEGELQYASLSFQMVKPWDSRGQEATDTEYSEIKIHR
# Trypanosoma cruzi = experiment: Trypanosoma cruzi phosphomannomutase and mannose-1-phosphate guanylyltransferase assay; format: functional; parameters: scale not given: direction of the effect not stated beside the values; conditions: 10 µM
# [6] = target: T3, Arginase-2, mitochondrial (Homo sapiens) (UniProt P78540); experiment: in vitro enzyme assay to detect the production of urea directly proportional to the activity of Arginase II; format: functional; parameters: scale not given: in the data most compounds retested in dose-response had high values; conditions: 33.3 µM
# T3 sequence (whole entry): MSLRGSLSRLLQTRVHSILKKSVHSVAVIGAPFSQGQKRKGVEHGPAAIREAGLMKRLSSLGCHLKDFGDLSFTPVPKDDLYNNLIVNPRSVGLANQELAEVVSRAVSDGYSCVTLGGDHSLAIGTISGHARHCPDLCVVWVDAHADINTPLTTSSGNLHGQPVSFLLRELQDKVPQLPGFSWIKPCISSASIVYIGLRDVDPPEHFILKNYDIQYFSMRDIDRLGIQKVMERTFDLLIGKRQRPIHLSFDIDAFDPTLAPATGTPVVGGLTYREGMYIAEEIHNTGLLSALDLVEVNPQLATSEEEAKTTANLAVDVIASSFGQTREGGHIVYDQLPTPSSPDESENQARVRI
# [7] = target: T4, Proteasome subunit beta (Trypanosoma cruzi) (UniProt O96673); experiment: Trypanosoma cruzi proteasome chymotrypsin-like activity (TcProtChymo) assay.; format: functional; parameters: scale not given: in the data most compounds retested in dose-response had high values; conditions: 9.37 µM
# T4 sequence (whole entry): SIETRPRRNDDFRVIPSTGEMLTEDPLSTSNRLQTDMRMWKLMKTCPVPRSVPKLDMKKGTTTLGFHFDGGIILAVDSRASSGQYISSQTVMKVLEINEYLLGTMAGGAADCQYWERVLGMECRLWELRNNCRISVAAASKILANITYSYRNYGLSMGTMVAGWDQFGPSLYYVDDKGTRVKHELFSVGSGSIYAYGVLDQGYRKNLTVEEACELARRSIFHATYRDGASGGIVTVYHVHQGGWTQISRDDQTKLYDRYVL
# Homo sapiens = species: Homo sapiens; experiment: To identify inhibition of the IFN signalling (Jak-Stat) pathway via expression of an eGFP reporter gene under the control of an IFN-stimulated response element (ISRE) containing MxA promoter.; format: functional; parameters: scale not given: direction of the effect not stated beside the values; conditions: 30 µM
# [8] = target: T5, Tyrosyl-tRNA synthetase, putative (Trypanosoma cruzi (strain CL Brener)) (UniProt Q4DSP6); experiment: Trypanosoma cruzi tyrosyl tRNA synthetase (TcYRS) _High Tyrosine SOP; format: functional; parameters: scale not given: in the data most compounds retested in dose-response had high values; conditions: 30 µM
# T5 sequence (whole entry): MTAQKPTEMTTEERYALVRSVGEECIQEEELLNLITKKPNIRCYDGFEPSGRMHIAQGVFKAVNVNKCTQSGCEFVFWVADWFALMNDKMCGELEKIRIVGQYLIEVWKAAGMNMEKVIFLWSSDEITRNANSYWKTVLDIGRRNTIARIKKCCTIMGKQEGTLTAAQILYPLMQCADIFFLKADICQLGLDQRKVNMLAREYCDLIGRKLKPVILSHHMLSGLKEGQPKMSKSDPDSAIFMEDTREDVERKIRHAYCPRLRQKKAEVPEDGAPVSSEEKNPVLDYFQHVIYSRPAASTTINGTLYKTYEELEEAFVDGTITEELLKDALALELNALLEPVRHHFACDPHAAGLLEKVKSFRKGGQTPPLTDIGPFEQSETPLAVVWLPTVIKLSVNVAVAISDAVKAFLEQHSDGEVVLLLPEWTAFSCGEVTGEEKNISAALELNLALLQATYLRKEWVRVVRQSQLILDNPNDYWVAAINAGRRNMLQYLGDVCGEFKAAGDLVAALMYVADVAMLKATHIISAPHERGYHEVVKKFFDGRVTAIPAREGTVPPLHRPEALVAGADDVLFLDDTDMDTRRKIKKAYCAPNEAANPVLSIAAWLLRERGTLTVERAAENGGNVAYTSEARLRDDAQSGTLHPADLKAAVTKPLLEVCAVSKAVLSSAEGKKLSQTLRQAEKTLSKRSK
# [9] = target: T5, Tyrosyl-tRNA synthetase, putative (Trypanosoma cruzi (strain CL Brener)); experiment: Trypanosoma cruzi tyrosyl tRNA synthetase (TcYRS) SOP; format: functional; parameters: scale not given: direction of the effect not stated beside the values; conditions: 30 µM
# [10] = target: Chromo domain-containing protein 1 (Saccharomyces cerevisiae (strain ATCC 204508 / S288c) (Baker's yeast)) (UniProt P32657); experiment: ScCHD-1 Enzyme Inhibition Assay; format: functional; parameters: scale not given: in the data most compounds retested in dose-response had high values; conditions: 30 µM
# Chain of Chromo domain-containing protein 1 (Saccharomyces cerevisiae (strain ATCC 204508 / S288c) (Baker's yeast)) (P32657 whole entry, the tested form may be a part): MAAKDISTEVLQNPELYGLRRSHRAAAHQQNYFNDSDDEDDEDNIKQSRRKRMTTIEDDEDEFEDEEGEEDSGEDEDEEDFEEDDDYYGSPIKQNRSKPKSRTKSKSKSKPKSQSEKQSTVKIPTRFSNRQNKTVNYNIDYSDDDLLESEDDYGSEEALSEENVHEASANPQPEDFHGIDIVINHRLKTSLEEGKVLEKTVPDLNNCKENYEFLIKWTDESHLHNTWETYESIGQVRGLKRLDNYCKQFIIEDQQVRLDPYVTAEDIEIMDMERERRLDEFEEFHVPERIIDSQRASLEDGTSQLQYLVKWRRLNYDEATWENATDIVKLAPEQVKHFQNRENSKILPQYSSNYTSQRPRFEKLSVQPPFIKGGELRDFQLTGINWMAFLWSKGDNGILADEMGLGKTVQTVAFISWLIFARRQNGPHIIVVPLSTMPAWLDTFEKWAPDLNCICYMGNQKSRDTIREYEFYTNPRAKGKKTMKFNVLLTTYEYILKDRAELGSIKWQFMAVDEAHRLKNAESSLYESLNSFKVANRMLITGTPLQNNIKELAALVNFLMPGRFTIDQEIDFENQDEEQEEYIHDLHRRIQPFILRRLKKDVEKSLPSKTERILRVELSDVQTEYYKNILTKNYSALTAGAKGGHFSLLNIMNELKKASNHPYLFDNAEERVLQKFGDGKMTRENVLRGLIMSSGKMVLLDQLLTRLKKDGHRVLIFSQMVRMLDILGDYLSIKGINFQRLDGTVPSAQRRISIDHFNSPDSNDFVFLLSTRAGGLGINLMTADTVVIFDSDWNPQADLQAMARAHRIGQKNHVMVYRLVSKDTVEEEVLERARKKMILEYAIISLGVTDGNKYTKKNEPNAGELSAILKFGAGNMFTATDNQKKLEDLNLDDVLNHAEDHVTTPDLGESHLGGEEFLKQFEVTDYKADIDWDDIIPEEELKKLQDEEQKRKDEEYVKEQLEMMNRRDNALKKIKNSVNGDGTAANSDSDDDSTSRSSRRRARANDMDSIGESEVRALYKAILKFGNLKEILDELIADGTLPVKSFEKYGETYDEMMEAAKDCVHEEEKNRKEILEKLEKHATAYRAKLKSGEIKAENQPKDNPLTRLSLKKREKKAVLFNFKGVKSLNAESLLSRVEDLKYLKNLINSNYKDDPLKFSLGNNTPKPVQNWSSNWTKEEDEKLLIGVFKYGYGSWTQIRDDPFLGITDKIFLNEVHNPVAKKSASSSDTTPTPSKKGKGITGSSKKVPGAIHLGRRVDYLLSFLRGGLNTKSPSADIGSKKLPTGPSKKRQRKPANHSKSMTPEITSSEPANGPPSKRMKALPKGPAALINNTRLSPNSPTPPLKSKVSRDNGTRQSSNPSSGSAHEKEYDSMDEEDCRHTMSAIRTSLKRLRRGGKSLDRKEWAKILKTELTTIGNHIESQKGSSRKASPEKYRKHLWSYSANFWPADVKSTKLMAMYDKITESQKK
smiles,measurement,setting,value
O=C(c1cc(=O)n(-c2ccccc2)[nH]1)N1CCCC(c2ccn[nH]2)C1 (stereo unspecified),PXC50,"[1]; BOTTOM 0.320076031, HILLSLOPE 1.262872317, MAX_EFFECT 68.45753899, TOP 100.0",4.26
same,PXC50,"[1]; BOTTOM -1.400745031, HILLSLOPE 1.149427593, MAX_EFFECT 63.75838926, TOP 91.13261067",4.31
same,PXC50,"[1]; BOTTOM -5.915072335, HILLSLOPE 1.793815397, MAX_EFFECT 65.97222222, TOP 99.62132459",4.18
same,Percent Effect,[2],-16.1%
CC(=O)N1CCN(c2ccc3ccc(C(=O)NC4CCCC4)cn23)CC1,PXC50,"[1]; BOTTOM 0.0163, HILLSLOPE 3.098457383, MAX_EFFECT 65.01650165, TOP 63.35125002",4.68
same,PXC50,"[1]; BOTTOM 1.065846223, HILLSLOPE 1.103958369, MAX_EFFECT 61.67400881, TOP 100.0",4.54
same,PXC50,"[1]; BOTTOM 3.194533203, HILLSLOPE 3.014598033, MAX_EFFECT 67.98418972, TOP 64.53848237",4.96
same,PXC50,"[1]; BOTTOM 4.030962781, HILLSLOPE 1.885788534, MAX_EFFECT 71.11111111, TOP 74.41524471",4.79
same,PXC50,"[1]; BOTTOM 4.940042643, HILLSLOPE 1.835166553, MAX_EFFECT 81.72043011, TOP 100.0",4.36
same,PXC50,"[1]; BOTTOM 5.527382632, HILLSLOPE 1.355052942, MAX_EFFECT 67.14876033, TOP 100.0",4.56
same,PXC50,"[1]; BOTTOM 8.593441039, HILLSLOPE 3.55536171, MAX_EFFECT 67.39130435, TOP 63.3453536",4.8
same,Percent Effect,[3],-2.65%
same,Percent Effect,[4],14.3%
same,Percent Effect,[5],3.54%
same,Percent Effect,Trypanosoma cruzi,-0.563%
same,Percent Effect,[6],1.37%
same,Percent Effect,[7],12.4%
same,Percent Effect,Homo sapiens,8.76%
same,Percent Effect,[8],31.9%
same,Percent Effect,[9],15%
same,Percent Effect,[10],-4.27%
Cc1cc(C)n(-c2nc(NCCCO)c3c4c(sc3n2)CCCC4)n1,PXC50,"[1]; BOTTOM 0.694327114, HILLSLOPE 1.749821258, MAX_EFFECT 87.74703557, TOP 100.0",4.43
same,PXC50,"[1]; BOTTOM 1.783825543, HILLSLOPE 1.533717892, MAX_EFFECT 94.44444444, TOP 106.8963367",4.59
same,PXC50,"[1]; BOTTOM 1.928318756, HILLSLOPE 2.074005498, MAX_EFFECT 78.73015873, TOP 100.0",4.27
same,PXC50,"[1]; BOTTOM 4.876612539, HILLSLOPE 1.662902224, MAX_EFFECT 88.59060403, TOP 97.50762335",4.61
same,PXC50,"[1]; BOTTOM 5.143035966, HILLSLOPE 1.849282201, MAX_EFFECT 96.18717504, TOP 100.0",4.48
c1ccc(C2CCCN(c3cncc(-n4cccn4)n3)CC2)cc1 (stereo unspecified),PXC50,"[1]; BOTTOM 2.059841181, HILLSLOPE 1.067052754, MAX_EFFECT 60.46065259, TOP 100.0",4.15
same,PXC50,"[1]; BOTTOM 3.016481369, HILLSLOPE 1.023719455, MAX_EFFECT 53.04659498, TOP 100.0",4.01
same,PXC50,"[1]; BOTTOM -1.1240017, HILLSLOPE 1.127395441, MAX_EFFECT 50.23923445, TOP 100.0",4.01
same,PXC50,[1]; MAX_EFFECT 41.25412541,< 4
same,PXC50,[1]; MAX_EFFECT 41.30434783,< 4
